Data published in PubChem BioAssay.
Inconclusive results are not listed. For some assays here: Potency and affinity values are given separately. Active and inactive are the calls of the source.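 Rule for the calls, unless noted: active = luciferase signal above three times the same-plate solvent-only control wells; inactive = the rest.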

Experiments:
[1] = polyglutamine-triggered caspase-3 activation inhibitors, cell-based (AID 1583); details: polyglutamine-induced caspase-3 activation, cell assay; stronger effect = higher value;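 tested at 10 µM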
[2] = suppressors of polyQ aggregation in yeast, 75Q-TubU reporter (AID 1593); details: Yeast 75Q polyglutamine aggregation reporter
[3] = rescue of polyQ-huntingtin neuronal dysfunction in worms, whole organism, C. elegans mechanosensory neurons, N-terminal huntingtin (AID 1599); details: touch response, stronger effect = higher value
[4] = inhibitors of mitochondrial cytochrome c release, biochemical, purified mitochondria (AID 1603); details: stronger effect = lower value;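 note: mouse liver mitochondria challenged with calcium chloride; signal normalized to the plate average as 100%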
[5] = inhibitors of polyQ protein aggregation (AID 1604); details: polyglutamine-induced protein aggregation inhibition assay; stronger effect = higher value; tested at 2.5 µM
[6] = protection against mutant huntingtin cytotoxicity, PC12 cells, LDH release (AID 1610); details: PC12 mutant huntingtin toxicity, final LDH at 4 uM, stronger effect = lower value
[7] = enhancers of glutamate uptake in motor neurons, MN-1 cell line (AID 1612); details: MN-1 motor neuron cells, stronger effect = higher value;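 note: tested at 1 µM final; 0% = mean of DMSO vehicle wells on each plate; positive means more glutamate uptake than control and negative means less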
[8] = reducers of polyQ inclusions in PC12 cells, cell-based, NGF-treated PC12, GFPQ80 (AID 1614); details: PC12 NGF-treated GFP-polyQ80 inclusion reduction;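 note: lower means fewer inclusions and 0 means no inclusions at all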
[9] = suppressors of polyglutamine aggregation in yeast, 75Q-TubH (AID 1616); details: S. cerevisiae 75Q-TubH polyglutamine aggregation suppression; stronger effect = higher value
[10] = target: Mitogen-activated protein kinase 7 (Homo sapiens) (UniProt Q13164); test: ERK5 transactivation activators in reporter cells, primary screen, cell-based, HTS (AID 1508626); details: HeLa Gal4-ERK5 transactivation, 18 h, at 5 µM, stronger effect = higher value;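 note: luciferase driven by Gal4-ERK5 fusion binding five Gal4 sites before minimal TATA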
Chain of Mitogen-activated protein kinase 7 (Homo sapiens) (Q13164 whole entry, looked up, the tested form may be a part): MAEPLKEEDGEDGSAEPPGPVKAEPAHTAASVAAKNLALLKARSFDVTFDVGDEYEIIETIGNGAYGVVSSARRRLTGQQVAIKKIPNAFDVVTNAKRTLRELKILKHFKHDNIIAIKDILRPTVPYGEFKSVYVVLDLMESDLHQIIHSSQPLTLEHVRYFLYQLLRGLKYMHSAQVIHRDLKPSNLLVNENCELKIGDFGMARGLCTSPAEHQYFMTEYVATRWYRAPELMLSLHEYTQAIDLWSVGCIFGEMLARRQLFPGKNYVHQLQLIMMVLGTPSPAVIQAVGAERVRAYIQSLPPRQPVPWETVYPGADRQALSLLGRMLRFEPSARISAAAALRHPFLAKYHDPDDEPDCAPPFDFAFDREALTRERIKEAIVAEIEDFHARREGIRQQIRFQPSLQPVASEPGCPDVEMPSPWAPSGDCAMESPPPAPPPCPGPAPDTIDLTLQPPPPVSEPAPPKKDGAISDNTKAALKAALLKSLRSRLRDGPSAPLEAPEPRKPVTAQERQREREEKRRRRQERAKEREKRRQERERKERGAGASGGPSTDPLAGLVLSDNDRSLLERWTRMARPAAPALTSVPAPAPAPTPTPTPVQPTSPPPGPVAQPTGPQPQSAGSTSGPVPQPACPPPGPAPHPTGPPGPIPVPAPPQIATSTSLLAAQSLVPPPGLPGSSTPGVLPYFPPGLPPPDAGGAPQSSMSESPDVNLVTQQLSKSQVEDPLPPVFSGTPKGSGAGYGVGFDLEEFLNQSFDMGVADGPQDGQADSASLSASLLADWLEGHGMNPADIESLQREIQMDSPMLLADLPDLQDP

[11] = liver-stage malaria parasite growth inhibition, primary screen, cell-based, HepG2, luciferase luminescence, HepG2 viability (AID 624349; in the data active = parasite load remaining mostly below about 12%, no sharp cut-off; inactive = mostly above about 10%;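 note: 100% = mean of DMSO negative control wells on the same plate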); details: P. berghei liver stage in HepG2, luciferase luminescence, concentration not given here; parasite load remaining: stronger effect = lower value; viability: measured here: HepG2 viability without parasites
[12] = enhancers of SMN2 over SMN1 splicing, cell-based, SMN2/SMN1 luciferase reporters (AID 1598; call rule not given here); details: SMN2 vs SMN1 luciferase splicing reporter cells, at 10 µM; SMN1 luciferase ratio: measured here: SMN1 luciferase reporter average; SMN2 luciferase ratio: measured here: SMN2 luciferase reporter average, stronger effect = higher value; SMN2/SMN1 luciferase ratio: stronger effect = higher value

Compound CC(NC(=O)C(NC(=O)OCc1ccccc1)C(C)C)C(=O)NC(CC(=O)O)C(=O)OC(F)F (stereo not given) has an inhibition [1] of 59.7%, a score [2] of 1.09 and a rescue above control [3] of -1.19. For the same compound, the cytochrome c release ratio [4] was 0.97, the inhibition of aggregation [5] was 0.68% and the normalised LDH release [6] was 0.83. It also gave a glutamate uptake change [7] of 2.37%, an inclusion score [8] of 2 and an aggregation suppression score [9] of 1.2.
Compound CCC(=O)O[C@@H](O[P@](=O)(CCCCc1ccccc1)CC(=O)N1C[C@H](C2CCCCC2)C[C@H]1C(=O)O)C(C)C has an inhibition [1] of 5.65%, a score [2] of 0.97 and a rescue above control [3] of 2.83. It also gave a cytochrome c release ratio [4] of 0.8, an inhibition of aggregation [5] of 47.1% and a glutamate uptake change [7] of 4.48%. It also gave an inclusion score [8] of 2 and an aggregation suppression score [9] of 0.527.
In the case of CC(C)(O)[C@@H]1CC[C@](C)([C@H]2[C@@H](O)C[C@@]3(C)[C@@H]4C[C@H](O[C@@H]5O[C@H](CO)[C@@H](O)[C@H](O)[C@H]5O)[C@H]5C(C)(C)[C@@H](O[C@@H]6OC[C@@H](O)[C@H](O)[C@H]6O)CC[C@@]56C[C@@]46CC[C@]23C)O1, the luciferase signal [10] is reported as 52 AU (inactive).
In the case of COc1cc(-c2cc(=O)c3c(O)c(OC)c(OC)c(OC)c3o2)cc(OC)c1OC, the luciferase signal [10] is reported as 40 AU (inactive).
For CC1=CC(=O)CC(C)(C)C1(O)/C=C/C(C)=C\C(=O)O (stereo not given), the parasite load remaining [11] was 91.5% (inactive), the viability [11] was 73.1% and the luciferase signal [10] was 48 AU (inactive).
Compound CC[C@@]1(O)C[C@H](OC2CC(N(C)C)C(OC3CC(O)C(OC4CCC(=O)C(C)O4)C(C)O3)C(C)O2)c2c(cc3c(c2O)C(=O)c2c(O)cccc2C3=O)[C@H]1C(=O)OC (stereo not given in full) has an inhibition [1] of -23.8%, a score [2] of 0.51 and an SMN1 luciferase ratio [12] of 1.26. The SMN2/SMN1 luciferase ratio [12] was 1.34 (active), the SMN2 luciferase ratio [12] was 1.64 and the rescue above control [3] was 0. It also gave a cytochrome c release ratio [4] of 4.02, an inhibition of aggregation [5] of 1.96% and a normalised LDH release [6] of 0.363. The glutamate uptake change [7] was 47.8% and the aggregation suppression score [9] was 0.557.
In the case of CC1(C)O[C@@H]2C[C@H]3C4C[C@H](F)C5=CC(=O)C=CC5(C)[C@@]4(F)[C@@H](O)C[C@]3(C)[C@]2(C(=O)CO)O1 (stereo not given in full), the inhibition [1] is reported as -27.2%, the score [2] is reported as 1.29 and the rescue above control [3] is reported as -9.42. It also gave a cytochrome c release ratio [4] of 0.94, an inhibition of aggregation [5] of 61.1% and a glutamate uptake change [7] of 15.9%. It also gave an inclusion score [8] of 2 and an aggregation suppression score [9] of 1.43.
In the case of COC(=O)/C=C/C(C)=C\C=C\C(C)=C\C=C\C=C(C)\C=C\C=C(C)\C=C\C(=O)O, the luciferase signal [10] is reported as 64 AU (inactive).
Work on C=C1C(=O)OC2C1CCC1(C)CCC=C(C)C21 (stereo not given) yielded an inhibition [1] of 56%, a score [2] of 0.7 and a rescue above control [3] of 5.32. For the same compound, the cytochrome c release ratio [4] was 0.81, the inhibition of aggregation [5] was -33.3% and the normalised LDH release [6] was 0.89. For the same compound, the glutamate uptake change [7] was 0.76% and the aggregation suppression score [9] was 0.322.
